# PubChem BioAssay AID720504 (National Center for Advancing Translational Sciences (NCATS), 2013)
# The campaign covered roughly 360,000 compounds. About 10,000 (2.8%) were called active. Not shown: some 4% with an inconclusive outcome. Shown is part of a subset that was picked to be rich in actives. A number with no mark means an inactive call. Calls come from the whole dose curve; as a rule, active = well fitted inhibition curve with a large enough effect; inconclusive = small, poorly fitted or top-dose-only effect; inactive = flat fitted curve, though single readings scatter.
# Target: Serine/threonine-protein kinase PLK1 (Homo sapiens) (UniProt P53350)
# Assay: qHTS for Inhibitors of PLK1-PDB (polo-like kinase 1 - polo-box domain): Primary Screen; note: nearly all actives have a fitted effect of over 65% in size; for max response, negative = inhibition: series mostly up to about 57 µM
# Settings: Plk1 PBD binding of FITC phosphopeptide, fluorescence polarization
# % is set by controls: 0 for no effect and ±100 for the full control effect; potency is the fitted concentration of half-maximal effect.
# Chain of Serine/threonine-protein kinase PLK1 (Homo sapiens) (P53350 whole entry, looked up, the tested form may be a part): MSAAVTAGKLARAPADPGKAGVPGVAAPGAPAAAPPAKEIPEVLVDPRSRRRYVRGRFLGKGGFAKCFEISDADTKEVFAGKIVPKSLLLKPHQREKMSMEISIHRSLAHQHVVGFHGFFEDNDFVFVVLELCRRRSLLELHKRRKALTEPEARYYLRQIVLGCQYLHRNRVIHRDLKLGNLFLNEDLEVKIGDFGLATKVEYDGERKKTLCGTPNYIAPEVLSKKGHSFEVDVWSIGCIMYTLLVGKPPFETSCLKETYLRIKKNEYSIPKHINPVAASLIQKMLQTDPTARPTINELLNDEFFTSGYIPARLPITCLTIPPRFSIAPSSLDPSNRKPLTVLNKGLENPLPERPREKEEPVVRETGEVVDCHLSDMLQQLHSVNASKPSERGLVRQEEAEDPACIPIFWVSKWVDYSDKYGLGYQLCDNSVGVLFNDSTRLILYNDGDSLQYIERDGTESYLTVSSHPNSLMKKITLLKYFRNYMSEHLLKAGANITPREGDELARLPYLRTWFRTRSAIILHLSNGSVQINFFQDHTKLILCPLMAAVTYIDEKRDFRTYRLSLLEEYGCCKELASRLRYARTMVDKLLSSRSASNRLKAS
SMILES,"max response, negative = inhibition",Potency
O=C(OCc1ccc([N+](=O)[O-])cc1)C1CC(=O)N(Cc2ccccc2Cl)C1 (stereo not drawn),–,29.9 µM (active)
COc1ccc(NC(=O)CSc2nnnn2-c2cccc(OC)c2)cc1,5.21%,–
CC(C)(C)NC(=O)NC(=O)COC(=O)C1c2ccccc2Oc2ccccc21,-13.1%,–
CCn1c(SCC(=O)Nc2sc(C)c(C)c2C#N)nnc1C1CC1,-26.7%,–
C[C@H]1CN([C@@H](C)CO)C(=O)c2cc(C3=CCCCC3)cnc2O[C@@H]1CN(C)C(=O)Cc1ccccc1,-26.3%,–
CCOC(=O)C1=CC[C@@H](c2ccccc2)N(S(=O)(=O)c2ccc(C)cc2)[C@H]1c1ccc(CC)cc1,-1.73%,–
CCOc1cc(C(=S)N2CCOCC2)ccc1OS(=O)(=O)c1ccc(Br)cc1,-16.5%,–
OC[C@@H]1CN(Cc2ccc3c(c2)OCO3)C[C@H](n2cnc3c(NCc4ccco4)ncnc32)O1,-2.35%,–
COc1ccc(-c2[nH]nc3c2C(c2ccncc2)C(C#N)=C(N)O3)cc1 (stereo not drawn),-28.1%,–
Cc1nnc(Sc2nc3c(c(=O)[nH]c(=O)n3C)n2Cc2ccccc2)s1,0.479%,–
COc1ccc(CCNC(=O)CS(=O)(=O)Cc2nc(-c3ccc(C)cc3)oc2C)cc1OC,-18.7%,–
Cc1cc(C(=O)CC#N)c(C)n1-c1c(C)n(C)n(-c2ccccc2)c1=O,–,21.2 µM (active)
CC1(C(=O)NCc2ccccc2)CSCC(=O)N1CCCn1ccnc1 (stereo not drawn),-0.172%,–
CC1(Cc2ccccc2C#N)C(=O)Nc2ccc(-c3ccc4[nH]ccc4c3)cc21 (stereo not drawn),2.71%,–
CCCNC(=O)c1cc2c(c(-c3cccc(-c4ccc(C#N)cc4)c3)n1)[C@@H](CCO)N(C(=O)CC)C2,-12.5%,–
CC1(C(=O)NS(=O)(=O)c2cccs2)CCN1C(=O)Cc1ccc(-c2ccccc2)cc1 (stereo not drawn),-1.09%,–
Cc1cn([C@H]2C[C@H](O)[C@@H](/C=C/C(=O)NCCCc3ccccc3)O2)c(=O)[nH]c1=O,-13.1%,–
Cc1ccc2[nH]cc(CCCN3C(=O)c4ccccc4C3=O)c2c1,–,29.9 µM (active)
COc1ccc(NC(=O)N(C)C[C@H]2Oc3ccc(NC(=O)C4CC4)cc3C(=O)N([C@H](C)CO)C[C@@H]2C)cc1,-15.8%,–
Nc1ccc(-c2nnc(-c3ccc(-c4ccccc4)cc3)o2)cc1,–,13.4 µM (active)
Cc1ccc(Cl)c(OCC(=O)N(C)CC(=O)Nc2ccc(N3CCOCC3)cc2)c1,-2.7%,–
O=C1CCNCCN1[C@H](CO)Cc1ccccc1,-3.76%,–

SMILES,"max response, negative = inhibition",Potency
COc1ccc(C(=O)CCc2ccccc2O)c(OC)c1,-0.281%,–
CC(C)CCOc1ccc(C(=O)Nc2cc(S(=O)(=O)N3CCOCC3)ccc2N2CCOCC2)cc1,-15.2%,–
Cc1ccccc1Cn1c(C)c(C(=O)NCc2cccc(C(F)(F)F)c2)sc1=O,-4.46%,–
Cc1ccc(S(=O)(=O)N2CCN(CC(=O)N/N=C/c3ccc(Br)s3)CC2)cc1,-1.96%,–
COc1cccc(N2C(=O)CC(N3CCc4ccccc4C3)C2=O)c1 (stereo not drawn),-2.65%,–
Nc1nc(Sc2ncccc2[N+](=O)[O-])n[nH]1,4.21%,–
CCOC(=O)[C@]12CCC=C1N(CCC1=CCCCC1)C(=O)[C@H](CC(=O)NCc1ccc(C)o1)C2,-24.8%,–
C=CCC[C@@H](CCCCC)OC(=O)/C=C/[C@@H](O)[C@H](O)C[C@H](O)CC=C,-3.6%,–
Cc1ccc(S(=O)(=O)N(CCc2ccccc2)c2ccc3c(c2)C2CC3CCN2C(=O)OCc2ccccc2)cc1 (stereo not drawn),-9.82%,–
O=C(Oc1cccc(C(=S)N2CCOCC2)c1)c1cccc(Cl)c1,-12.2%,–
COc1ccc(CNC(=O)C2CCN(S(C)(=O)=O)CC2)cc1,–,21.2 µM (active)
C[C@@H]1CN([C@H](C)CO)C(=O)c2cc(Br)cnc2O[C@@H]1CN(C)Cc1cncnc1,-13.8%,–
COC(=O)c1ccccc1SC1CC(=O)N(c2cccc(C)c2)C1=O (stereo not drawn),-24.8%,–
CCc1c(C)[nH]c(=S)c(C#N)c1C,–,29.9 µM (active)
Cc1cc(N2C(=O)C(O)=C(C(=O)c3ccc(C)o3)C2c2ccc(OCc3ccccc3)cc2)no1 (stereo not drawn),–,21.2 µM (active)
CCc1cc(=O)oc2c(C)c(OCC(=O)NCCN3CCOCC3)ccc12,–,21.2 µM (active)
Cc1ccc(C(O)c2ncc(-c3ccccc3F)[nH]2)cc1F (stereo not drawn),-7.55%,–
CCCS(=O)(=O)NC(=O)C1(C)CCCN(C(=O)c2cc(C)on2)C1 (stereo not drawn),-2.32%,–
CCOC(=O)C(NC(C)=O)C(=O)Nc1ccc(OC)cc1 (stereo not drawn),-7.21%,–
CCOC(=O)N(C)c1c(CC)nc2c(OCc3ccccc3C(=O)OC)cccn12,-14.2%,–
COCCNC(=S)c1ccc(OC)cc1,–,26.7 µM (active)
CCc1c(C)sc(NC(=O)c2cccs2)c1C(N)=O,–,4.74 µM (active)

SMILES,"max response, negative = inhibition",Potency
NC(Cc1ccccc1)c1csc(Nc2cc(Oc3ccccc3)ncn2)n1 (stereo not drawn),-8.4%,–
CC(C)N=C1CCCC1C(=S)SSC(=S)C1CCCC1=NC(C)C (stereo not drawn),–,9.47 µM (active)
CNC(=O)C[C@H]1C(=O)N(c2ccc(OC)cc2)C[C@@H]1Cc1ccccc1,-11.8%,–
OC(c1ccccc1)c1nc(-c2cnc3ccccc3c2)cs1 (stereo not drawn),1.51%,–
COC(=O)C1(C(=O)OC)C/C=C\CN(S(=O)(=O)c2ccccc2[N+](=O)[O-])CCC1,3.46%,–
CC(=O)Nc1ccc(S(=O)(=O)Oc2ccc(Br)cc2C(=S)N2CCOCC2)cc1,-17.8%,–
CCOC(=O)c1c(NC(=O)C2CC=CCC2C(=O)O)sc(C)c1CC (stereo not drawn),–,26.7 µM (active)
O=C(O)c1ccccc1/C=N/Nc1ccc(S(=O)(=O)Nc2ccc(Cl)cc2)cc1[N+](=O)[O-],-22.4%,–
CC1(C(=O)NS(=O)(=O)Cc2cccc(Cl)c2)CCN1C(=O)Cc1ccccc1 (stereo not drawn),0.171%,–
Cn1sc(=O)c2cc(S(=O)(=O)NC3CC3)ccc21,–,2.12 µM (active)
CC(C)NC(=O)C1(C)CCCCN1Cc1cccc(C(F)(F)F)c1 (stereo not drawn),-6.04%,–
CC(=O)c1c(C)c[nH]c1C,–,3.36 µM (active)
COC(=O)C[C@H]1C=C[C@H](NC(=O)c2ccc(F)cc2)[C@@H](CO)O1,-25.2%,–
COc1ccc(-n2ncc3c(SCC(=O)NNC(C)=O)ncnc32)cc1,4.95%,–
C[C@H]1CCC(=O)N([C@H](CSc2ccccc2)Cc2ccccc2)CC1,-3.56%,–
COc1ccc(C2CC(c3cccs3)=NN2C(=O)CSc2nncs2)cc1OC (stereo not drawn),-11.3%,–
Cc1cc(C)c([N+](=O)[O-])cc1-c1ccc(/C=N/NC(=O)c2nonc2N)o1,0.266%,–
Nc1nc2c(Br)ccc(Br)c2cc1C(=O)NCCc1ccccc1,-9.21%,–
CCCCN1C(=O)/C(=C(/C#N)C(N)=O)c2ccccc21,-17.1%,–
O=C(COc1ccc(S(=O)(=O)N2CCCC2)cc1[N+](=O)[O-])N1CCCCC1,0.94%,–
Cc1ccc(-n2c(SCC(=O)Nc3ccc4c(c3)OCO4)nnc2-c2ccoc2C)cc1,–,23.8 µM (active)
Nc1nnn(CC(=O)N/N=C/c2ccc(O)cc2)n1,-3.01%,–

SMILES,"max response, negative = inhibition",Potency
O=C(Nc1ccc(S(=O)(=O)N2CCCCC2)cc1)C1CC(=O)N(c2ccc(F)cc2)C1 (stereo not drawn),-7.84%,–
Cc1ccc(S(=O)(=O)N2C[C@]3(O)C[C@@H]4C(=O)N(c5ccccc5)C(=O)[C@@H]4C[C@]3(OC(=O)NC3CC3)C2)cc1,-20.4%,–
Cc1cccc(N2CCN(C(=O)c3ccccc3NC(=O)C3CCCCC3C(=O)O)CC2)c1 (stereo not drawn),-5.42%,–
O=C(c1ccc(S(=O)(=O)c2ccccc2)cc1)N1CCCCCC1,-6.16%,–
C=CS(=O)c1sc(Cl)c(N2CCOCC2)c1[N+](=O)[O-] (stereo not drawn),–,1.34 µM (active)
O=C(O)CC1=C(Nc2ccccc2)C(=O)N(c2ccccc2)C1c1ccc(Cl)cc1 (stereo not drawn),-11.1%,–
COC(=O)/C=C\C(=O)Nc1cccc([N+](=O)[O-])c1,–,5.97 µM (active)
COC(=O)C1=CN(c2c(C)cc(C)cc2C)C(N)=C(C#N)C1c1cccc(F)c1 (stereo not drawn),0.842%,–
Cc1ccc(-c2nc3ccc(Br)cn3c2Cc2ccccc2C(F)(F)F)cc1,-28.5%,–
CC(=O)Nc1cc(-c2ccc(N3CCN(C)CC3)cc2)cn2c(-c3ccc(F)cc3)cnc12,1.71%,–
O=C(C(=O)N1CCC(c2ccccc2)CC1)c1ccccc1,3.91%,–
N#CCCC(C#N)(c1cccnc1)N1CCOCC1 (stereo not drawn),-8.09%,–
CCN(CC)C(=O)C1=C(C)N(Cc2ccc(C(C)(C)C)cc2)C(=O)C(CC(=O)NCc2cccc3ccccc23)C1 (stereo not drawn),-4.44%,–
Cc1cccc(N(CC(=O)N2CCCC2)S(C)(=O)=O)c1C,-8.37%,–
N#Cc1c(C(F)(F)F)cc(-c2ccc(Cl)cc2)nc1SCC(=O)O,-8.73%,–
O=C(Nc1cc(Br)ccc1F)c1nc[nH]c1C(=O)NCc1ccccc1,-13.2%,–
Cc1ccc(CNC(=O)Nc2nnc([C@H]3C[C@H](O)[C@@H](CO)O3)s2)cc1,6.99%,–
COc1ccc(CCNC(=O)Cn2c(=O)n(CC3CCCO3)c(=O)c3ccccc32)cc1OC (stereo not drawn),-13.3%,–
CCC(C(=O)Nc1c(C)cccc1C)n1c(-c2cc(C)cs2)nc2ccccc21 (stereo not drawn),-9.18%,–
COC(=O)c1nc(NC(=O)c2ccc(Cl)cc2)n[nH]1,–,26.7 µM (active)
COc1cc(C(=O)NCc2ccncc2)cc(Br)c1OCc1ccccc1,-15.6%,–
Nc1cccc(OCCCCCOc2cccc(N)c2)c1,1.62%,–
